Data taken from PubChem BioAssay (Tox21).
Records with an inconclusive call do not appear. Calls of active or inactive are those of the source. The call rests on the fitted dose curve; in most records, active means well fitted curve in the direction sought with a large enough effect in the repeat runs; inconclusive means weak or mixed curves; inactive means no such curve, though single readings can be large; an effect the other way counts as inactive or inconclusive. Non-standard residues stand in square brackets, D forms with d. Residues, ends and D or L forms follow the SMILES beside them. *: point of attachment. Sta = CC(C)C[C@H](N)[C@@H](O)CC(=O)O; Isovaleryl = CC(C)CC(=O)*

Columns and labels:
[1] = qHTS RealTime-Glo MT Cell Viability Assay in HepG2 cells - 24 hour (AID 1224867); further: nearly all actives have a fitted effect of over 50% in size
Outline: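 HepG2 suspension premixed with RealTime-Glo reagents is plated at 600 cells per well and left 5 h at 37 C/5% CO2. Compounds in DMSO then go in, and bioluminescence reflecting viable cell number is recorded over 40 h.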

[2] = qHTS RealTime-Glo MT Cell Viability Assay in HEK293 cells - 32 hour (AID 1224868); further: top concentration of the series differs between compounds; nearly all actives have a fitted effect of over 50% in size
Outline: (§1)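 Reads taken at 0, 8, 16, 24, 32 and 40 h from the same wells. HEK293 cells (600/well) carried RealTime-Glo reagents from seeding, with compound added after a 5 h settle at 37 C.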

[3] = A CellTox Green Cytotoxicity Assay to monitor cytotoxicity in HEK293 cells - 0 hour (AID 1224869); further: nearly all actives have a fitted effect of over 50% in size
Outline: (§2)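 Dead-cell fluorescence measured kinetically: asymmetric cyanine dye, HEK293, 600 cells/well, 5 h settle, 23 nL cpd/DMSO, 37 C, reads 0–40 h every 8 h.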

[4] = qHTS RealTime-Glo MT Cell Viability Assay in HepG2 cells - 40 hour (AID 1224870); further: nearly all actives have a fitted effect of over 50% in size
Outline: (§3)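 HepG2 cells mixed with RealTime-Glo MT reagents (NanoLuc plus cell-permeant prosubstrate) were seeded at 600 cells/well, incubated 5 h at 37 C/5% CO2, then pinned with compounds in DMSO; nonlytic luminescence tracked viability during 40 h treatment.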

[5] = A CellTox Green Cytotoxicity Assay to monitor cytotoxicity in HEK293 cells - 40 hour (AID 1224871); further: nearly all actives have a fitted effect of over 45% in size
Outline: as §2

[6] = qHTS RealTime-Glo MT Cell Viability Assay in HEK293 cells - 16 hour (AID 1224872)
Outline: as §1

[7] = qHTS RealTime-Glo MT Cell Viability Assay in HepG2 cells - 8 hour (AID 1224873); further: nearly all actives have a fitted effect of over 55% in size
Outline: as §3

[8] = A CellTox Green Cytotoxicity Assay to monitor cytotoxicity in HEK293 cells - 24 hour (AID 1224875); further: series mostly up to about 77 µM; nearly all actives have a fitted effect of over 45% in size
Outline: as §2

[9] = A CellTox Green Cytotoxicity Assay to monitor cytotoxicity in HepG2 cells - 16 hour (AID 1224876); further: nearly all actives have a fitted effect of over 45% in size
Outline: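 First, HepG2 cells (600/well) mixed with reagent were plated; second, after 5 h at 37 C they received compounds via pintool; third, fluorescence was measured at 0 h through 40 h at 8 h intervals.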

[10] = qHTS RealTime-Glo MT Cell Viability Assay in HEK293 cells - 40 hour (AID 1224874); details: RealTime-Glo luminescence, hits give low values; further: nearly all actives have a fitted effect of over 50% in size
Outline: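 600 HEK293 cells per well, dispensed already mixed with RealTime-Glo MT reagents. Compound dosing came 5 h later. The same wells were read for luminescence at 0, 8, 16, 24, 32 and 40 h of exposure at 37 C.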
On the % scale 0 is the no-effect control and ±100 the full control effect.

CCCCCCCCCCCCCCCCN(C)C
inactive: activity change, negative = cytotoxicity [1] -0.0663% [at 6.97 µM] | activity change, negative = cytotoxic [2] 5.99% [at 6.97 µM] | cytotoxicity [3] 1.73% [at 6.97 µM] | activity change, negative = cytotoxic [4] -1.15% [at 6.97 µM] | cytotoxicity increase [5] 4.91% [at 6.97 µM] | activity change, negative = cytotoxicity [6] 5.86% [at 6.97 µM] | viability change, negative = cytotoxic [7] 3.36% [at 6.97 µM] | activity change [8] 2.54% [at 6.97 µM, hits give high values] | cytotoxicity increase [9] 1.82% [at 6.97 µM]

O=C(O)/C=C(\CC(=O)O)C(=O)O
inactive: outcome [1] | outcome [2] | outcome [3] | outcome [4] | Potency [5] | outcome [6] | outcome [7] | max response [10] 4.26% | Potency [8] | Potency [9]

CCC(C)SSC(C)CC (stereo not given)
inactive: outcome [1] | outcome [2] | outcome [3] | outcome [4] | Potency [5] | outcome [6] | outcome [7] | Potency [8] | Potency [9]

C/C=C(\C)C(=O)OC/C=C(\C)CCC=C(C)C
inactive: outcome [1] | outcome [2] | outcome [3] | outcome [4] | Potency [5] | outcome [6] | outcome [7] | max response [10] 7.26% | Potency [8] | Potency [9]

CN1C(CCl)Nc2cc(Cl)c(S(N)(=O)=O)cc2S1(=O)=O (stereo not given)
inactive: outcome [1] | outcome [2] | outcome [3] | outcome [4] | Potency [5] | outcome [6] | outcome [7] | Potency [8] | Potency [9]

CC(C)CC(O)Cc1ccccc1 (stereo not given)
inactive: outcome [1] | outcome [2] | outcome [3] | outcome [4] | Potency [5] | outcome [6] | outcome [7] | max response [10] 1.47% | Potency [8] | Potency [9]

COc1cc(OC)cc(OC)c1
inactive: outcome [1] | outcome [2] | outcome [3] | outcome [4] | Potency [5] | outcome [6] | outcome [7] | Potency [8] | Potency [9]

N=C(N)S(=O)O
inactive: outcome [1] | outcome [2] | outcome [3] | outcome [4] | Potency [5] | outcome [6] | outcome [7] | max response [10] 11.7% | Potency [8] | Potency [9]

N#Cc1cc(NC(=O)C(=O)O)c(Cl)c(NC(=O)C(=O)O)c1
inactive: outcome [1] | outcome [2] | outcome [3] | outcome [4] | Potency [5] | outcome [6] | outcome [7] | Potency [8] | Potency [9]

CC(C)CC(=O)N[C@H](C(=O)N[C@H](C(=O)N[C@@H](CC(C)C)[C@@H](O)CC(=O)N[C@@H](C)C(=O)N[C@@H](CC(C)C)[C@@H](O)CC(=O)O)C(C)C)C(C)C (Isovaleryl-VV[Sta]A[Sta]-OH)
inactive: outcome [1] | outcome [2] | outcome [3] | outcome [4] | Potency [5] | outcome [6] | outcome [7] | max response [10] 14.7% | Potency [8] | Potency [9]

O=c1[nH]c(=O)c2cn[nH]c2[nH]1
inactive: outcome [1] | outcome [2] | outcome [3] | outcome [4] | Potency [5] | outcome [6] | outcome [7] | max response [10] -0.927% | Potency [8] | Potency [9]

Cc1ccccc1OCC(=O)O
inactive: outcome [1] | outcome [2] | outcome [3] | outcome [4] | Potency [5] | outcome [6] | outcome [7] | max response [10] 3.48% | Potency [8] | Potency [9]

CC(C)(O)c1ccc(C(C)(C)O)cc1
inactive: outcome [1] | outcome [2] | outcome [3] | outcome [4] | Potency [5] | outcome [6] | outcome [7] | max response [10] 0.887% | Potency [8] | Potency [9]

Cc1ccc(O)c([N+](=O)[O-])c1
inactive: outcome [1] | outcome [2] | outcome [3] | outcome [4] | Potency [5] | outcome [6] | outcome [7] | max response [10] -15.2% | Potency [8] | Potency [9]

O=C(O)CCCCCCCCCC(=O)O
inactive: outcome [1] | outcome [2] | outcome [3] | outcome [4] | Potency [5] | outcome [6] | outcome [7] | max response [10] 0.0039% | Potency [8] | Potency [9]

NC[C@H]1O[C@H](O[C@H]2[C@H](O)[C@@H](O[C@H]3O[C@H](CO)[C@@H](O)[C@H](N)[C@H]3O)[C@H](N)C[C@@H]2N)[C@H](N)[C@@H](O)[C@@H]1O
inactive: activity change, negative = cytotoxicity [1] 0.499% [at 15.8 µM] | activity change, negative = cytotoxic [2] 4.09% [at 15.8 µM] | cytotoxicity [3] -1.07% [at 15.8 µM] | activity change, negative = cytotoxic [4] 0.593% [at 15.8 µM] | cytotoxicity increase [5] -1.49% [at 15.8 µM] | activity change, negative = cytotoxicity [6] 6.75% [at 15.8 µM] | viability change, negative = cytotoxic [7] 4% [at 15.8 µM] | max response [10] 5.23% | activity change [8] 0.657% [at 15.8 µM, hits give high values] | cytotoxicity increase [9] 0.586% [at 15.8 µM]

CC(C)c1cc(C(C)C)cc(C(C)C)c1
inactive: outcome [1] | outcome [2] | outcome [3] | outcome [4] | Potency [5] | outcome [6] | outcome [7] | max response [10] 5.73% | Potency [8] | Potency [9]

O=C(CCBr)N1CCN(C(=O)CCBr)CC1
inactive: outcome [1] | outcome [2] | outcome [3] | outcome [4] | Potency [5] | outcome [6] | outcome [7] | max response [10] 1.87% | Potency [8] | Potency [9]

CCCCCCCCCCCCCC(=O)OCC
inactive: outcome [1] | outcome [2] | outcome [3] | outcome [4] | Potency [5] | outcome [6] | outcome [7] | max response [10] -1.33% | Potency [8] | Potency [9]
